In all, about 310,000 compounds went through this assay and about 2,200 (0.71%) showed an effect of 50% or more. Effects have a minus sign here. The sample holds strong results, similar compounds and a random draw of the others, so the mix is not that of the screen.
Each molecule was assayed against human ether-à-go-go-related gene (hERG) potassium channel (human, UniProt Q12809) (assay: primary screen, population patch clamp on CHO cells stably expressing hERG; higher = less effect of the substance).
Chain of human ether-à-go-go-related gene (hERG) potassium channel (Q12809 whole entry, looked up): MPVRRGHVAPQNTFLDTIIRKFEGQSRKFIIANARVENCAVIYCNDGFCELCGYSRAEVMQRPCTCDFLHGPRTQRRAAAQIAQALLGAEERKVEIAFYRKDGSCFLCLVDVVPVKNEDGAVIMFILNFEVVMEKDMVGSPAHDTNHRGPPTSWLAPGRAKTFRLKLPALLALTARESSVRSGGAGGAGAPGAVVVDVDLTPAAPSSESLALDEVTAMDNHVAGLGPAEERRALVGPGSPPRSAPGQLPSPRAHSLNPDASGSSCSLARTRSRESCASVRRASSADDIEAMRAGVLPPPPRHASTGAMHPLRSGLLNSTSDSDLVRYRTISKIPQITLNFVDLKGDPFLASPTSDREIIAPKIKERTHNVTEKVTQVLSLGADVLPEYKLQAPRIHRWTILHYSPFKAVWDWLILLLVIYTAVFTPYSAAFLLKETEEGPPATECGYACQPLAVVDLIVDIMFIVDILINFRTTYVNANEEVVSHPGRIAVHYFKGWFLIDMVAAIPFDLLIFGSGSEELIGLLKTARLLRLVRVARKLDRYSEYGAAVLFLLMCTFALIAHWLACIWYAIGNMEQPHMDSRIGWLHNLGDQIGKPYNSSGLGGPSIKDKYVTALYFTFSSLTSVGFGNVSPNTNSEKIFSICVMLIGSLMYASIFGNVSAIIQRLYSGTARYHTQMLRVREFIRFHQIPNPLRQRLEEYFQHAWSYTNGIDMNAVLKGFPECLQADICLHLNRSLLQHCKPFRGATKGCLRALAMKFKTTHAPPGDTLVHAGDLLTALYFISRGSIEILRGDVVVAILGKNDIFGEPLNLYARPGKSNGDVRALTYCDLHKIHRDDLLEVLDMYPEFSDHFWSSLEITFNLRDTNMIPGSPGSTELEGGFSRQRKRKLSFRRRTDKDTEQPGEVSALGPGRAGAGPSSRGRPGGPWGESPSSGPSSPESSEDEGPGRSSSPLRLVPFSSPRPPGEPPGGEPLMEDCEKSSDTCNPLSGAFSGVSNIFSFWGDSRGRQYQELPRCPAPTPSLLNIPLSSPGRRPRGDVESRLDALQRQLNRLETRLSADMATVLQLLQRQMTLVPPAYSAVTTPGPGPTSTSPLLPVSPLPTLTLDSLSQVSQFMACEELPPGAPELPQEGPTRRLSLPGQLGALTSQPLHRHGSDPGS

SMILES	hERG current change (%, negative = inhibition) at 1uM
CC(=O)Nc1ccc(NC2CCCCC2NS(=O)(=O)c2ccc(Cl)cc2)cc1 (centres unmarked)	12%
Cc1sc(-n2c(C)cc(C=C3C(=O)NC(=O)NC3=O)c2C)c(C#N)c1C	11.2%
NC(=O)C1(N2CCCCC2)CCN(CC(=O)Nc2cc(Cl)ccc2Cl)CC1	-55.3%
CCOC(=O)c1[nH]c(C)c(C(=O)NCc2ccc(Cl)cc2)c1C	-4.65%
Cc1ccccc1NS(=O)(=O)c1ccc(OCC(=O)NCc2ccccn2)cc1	3.12%
COc1ccc(C(=O)NC2CCCCCC2)cc1OC1CCN(C(C)=O)CC1	7.33%
O=S(=O)(N/N=C/c1cn(Cc2ccccc2)c2ccccc12)c1ccccc1	6.23%
NC(=O)c1ccccc1NC(=O)CN1CCN(Cc2ccccc2)CC1	-77.7%
O=C(CN1CCN(Cc2ccccc2)CC1)Nc1ccc(F)c(F)c1.O=C(O)C(=O)O	-21.9%
CCOC(=O)c1[nH]c2ccc(OCC)cc2c1NC(=O)CN1CCN(c2ccccc2)CC1	15.9%
O=C(O)COCC(=O)N1CCN(C2c3ccccc3-c3ccccc32)CC1	12.4%
O=C(CN1C(=O)CCSc2ccccc21)Nc1ccc2c(c1)OCO2	-4.53%
COc1ccc(CN2CCN(Cc3ccc(C)cc3)C(CCO)C2)cc1OC (centres unmarked)	-13.3%
CCCC(C)C(=O)OCC(=O)Nc1c(Br)cc(C)cc1Br (centres unmarked)	9.86%
CS(=O)(=O)Nc1ccccc1C(=O)NCc1ccco1	1.75%
Cc1ccc(CN2CCCC(C(=O)c3ccc4c(c3)OCO4)C2)cc1C (centres unmarked)	-27.1%
Cc1ccc(NC(=O)CCN2CCN(C/C=C/c3ccccc3)CC2)cc1.Cl	-86.3%
COc1ccc(OCC(=O)N2CCN(C(=O)c3ccc([N+](=O)[O-])cc3)CC2)cc1	-43.2%
O=C(COC(=O)CCC(=O)c1ccc(F)cc1)Nc1nnc(-c2ccccc2)o1	-0.682%
CCN1CCN(S(=O)(=O)c2ccc(Cl)c(C(=O)NC(C)c3ccccc3Cl)c2)CC1 (centres unmarked)	5.99%
CNC(=O)C1CCN(S(=O)(=O)c2c(C)noc2/C=C/c2ccc(C)cc2)CC1	10.2%
NC(=O)CN1C(=O)NC2(CCCc3sccc32)C1=O (centres unmarked)	17%
CCN(CC(=O)NCc1ccc(Cl)cc1)C(=O)CCC(=O)c1ccc(C)cc1	-8.96%
Cc1ccc(NC(=O)COc2ccc3oc4c(c3c2)CCCC4)nc1	2.88%

SMILES	hERG current change (%, negative = inhibition) at 1uM
CCN(CC)CCCNC(=O)c1cn(CC)c2ccc(S(=O)(=O)N3CCc4ccccc4C3)cc2c1=O	1.94%
O=C(CC1NCCNC1=O)Nc1cccc([N+](=O)[O-])c1 (centres unmarked)	6.97%
CCOc1ccc(CN(C)C(C)C(=O)NCc2ccccc2)cc1 (centres unmarked)	-21.7%
CCCc1cc(C(=O)N2CCCC(N3CCN(c4ccc(F)cc4)CC3)C2)no1 (centres unmarked)	-74.1%
CCOC(=O)c1cnc2ccc(OC)cc2c1NCCN1CCOCC1	-13.3%
O=C(Nc1ccnn1C1CCN(Cc2ccccc2)CC1)c1ccccc1Cl	-53.1%
CCOC(=O)c1c(NC(=S)Nc2ccccc2)sc2c1CCCCC2	12.8%
O=C1C=C(NCc2ccco2)CC(c2ccc(Cl)cc2)C1 (centres unmarked)	-34.8%
COc1ccc(C(=O)Oc2cc(C)c(CN3CCOCC3)cc2C)cc1OC	-1.52%
Cc1cc(-c2nn(-c3ccccc3F)cc2CN2CCN(c3ccccn3)CC2)c(C)s1	10.2%
CC(C)OCCCn1c(=NC(=O)c2ccncc2)c(C#N)cc2c(=O)n3ccccc3nc21	-63.4%
C[N+](C)(C)CCCCCCCCCC[N+](C)(C)C.[Br-]	7.97%
CCC1Oc2nc(SC)nnc2-c2ccccc2N1C(=O)c1ccccc1 (centres unmarked)	11.8%
C=CCc1cccc2cc(C(=O)Nc3ccc(F)cc3)c(=O)oc12	6.28%
Cc1nn(CC(=O)Nc2ccc(N3CCOCC3)cc2)c(C)c1Cl	19.7%
CCC(C)NS(=O)(=O)c1ccc(NC(C)=O)cc1 (centres unmarked)	11.2%
O=c1[nH]c(CN2CCN(C/C=C/c3ccccc3)CC2)nc2ccccc12	-52.6%
O=C(NCCN1CCN(C(=O)c2cccc([N+](=O)[O-])c2)CC1)C(=O)NCc1ccc(Cl)cc1	0.645%
Nc1c([N+](=O)[O-])c(=O)sc2ccccc12	2.09%
Cc1cc(C)cc(NC(=S)NCCN(C2CCCCC2)C2CCCC2)c1	-59.7%
CCCC(=O)N1CCN(c2ccc(NC(=O)c3ccc(N4CCCC4)c([N+](=O)[O-])c3)cc2Cl)CC1	-8.46%
CS(=O)(=O)c1cccc(-c2nnc(NC(=O)C3=COCCO3)o2)c1	0.983%
Cc1cccc(OCC(O)CN2CCc3ccccc3C2)c1.Cl (centres unmarked)	-0.945%
CCOC(=O)c1cc2c(=O)n3cccc(C)c3nc2n(CCOC)c1=NC(C)=O	8.92%

SMILES	hERG current change (%, negative = inhibition) at 1uM
CCCc1[nH]n(-c2nc3ccccc3s2)c(=O)c1C=NCCCOC	-9.11%
CCOC(=O)C1CCN(C(=O)CCc2c(C)nc3cc(-c4ccccc4)nn3c2C)CC1	-62%
O=C(CN1CCN(C(=O)c2ccccc2)CC1)Nc1ccc(Cl)cc1F	-54.8%
O=C(CSc1ccc2nnc(-c3ccccc3)n2n1)NCc1ccco1	-65.8%
COc1ccccc1CN1C2CCCC1CC(NC(=O)/C=C/c1ccccc1)C2 (centres unmarked)	-43.8%
CN1CCN(C(=O)/C(=C/c2ccco2)NC(=O)c2ccccc2)CC1	-37.1%
Cc1ccc(S(=O)(=O)N2CCN(c3ccc([N+](=O)[O-])c4cccnc34)CC2)cc1	7.53%
CN1/C(=C\C(=O)c2ccco2)C(C)(C)c2ccccc21	4.59%
CCCCN1C(Nc2ccccc2)=NC[C@@H]1C	16.3%
CN(CC#CCC(c1ccccc1)c1ccccc1)C(C)(C)C.Cl	-56.4%
c1cncc(-c2nc(-c3ccc4c(c3)OCCO4)cs2)c1	9.93%
CC(OC(=O)/C(C#N)=C/c1ccc(N(C)C)cc1)C(=O)NCc1ccco1 (centres unmarked)	6.56%
CC(C(=O)Nc1cccc(S(=O)(=O)N2CCOCC2)c1)N1CCN(C/C=C/c2ccccc2)CC1 (centres unmarked)	-32.5%
CCN1CCS/C1=C/C=C/C1=[N+](CC)CCS1.[I-]	3.64%
CC(CNC(=O)c1ccc(N)cc1)NC(=O)c1ccc(N)cc1 (centres unmarked)	12%
O=C(OCc1cc(=O)n2c(n1)sc1ccccc12)c1ccc(O)cc1	17.3%
Cc1ccc(CSc2nnc3ccc(-c4ccncc4)nn23)cc1	-3.17%
Cc1nc2ncnn2c(C)c1CCC(=O)N1CCc2ccccc2C1	-19.5%
O=C(C1=NN[C@@H]2C(=O)N(c3cccc(F)c3)C(=O)[C@H]12)c1ccc2ccccc2n1	6.85%
O=C(Cn1c(C(=O)N2CCN(C3CCCCC3)CC2)cc2sccc21)c1ccccc1	-47.5%
CCCCCCn1cc(C(=O)O)c(=O)c2cc(F)c(N3CCCCC3)cc21	14%
COc1ccc2[nH]c(C)c(C(=O)CN3CCN(C/C=C/c4ccccc4)CC3)c2c1	5.17%
COC(=O)c1ccccc1NC(=O)CN1CCOCC1	5.34%
CN(C)CCN(C(=O)CN1C(=O)c2ccccc2C1=O)c1nc2cc3c(cc2s1)OCO3.Cl	7.04%

SMILES	hERG current change (%, negative = inhibition) at 1uM
N=c1c(C(=O)NCc2ccc(F)cc2)cc2c(=O)n3ccccc3nc2n1CCCN1CCOCC1	-91.8%
COc1ccc(C(=O)N(C)C2CCCN(Cc3ccccc3F)C2)cc1OC (centres unmarked)	10.2%
CCOS(=O)(=O)[O-].CC[n+]1c(/C=C/Nc2ccccc2)oc2ccc(OC)cc21	-68.8%
O=C(O)c1cn(Cc2ccccc2)c2ccccc2c1=O	-43.6%
CN1CC(=O)Nc2ccc([N+](=O)[O-])cc2C1=O	17.6%
Cc1cc(OCC(=O)NC2CCN(Cc3ccccc3)CC2)c2c(C)c(C)c(=O)oc2c1	7.38%
CCOC(=O)N1CCN(C(=O)CSCC(=O)Nc2nc(-c3ccc(C)cc3)cs2)CC1	1.87%
CS(=O)(=O)Nc1ccc(C2=NN(C(=O)c3ccco3)C(c3cccc(F)c3)C2)cc1 (centres unmarked)	-85.9%
CCCn1nc(C(=O)Nc2ccc(N3CCOCC3)cc2)c2ccccc2c1=O	1.6%
Cc1ccc(S(=O)(=O)Nc2cccc(C(=O)NCc3ccc(S(N)(=O)=O)cc3)c2)cc1	12.7%
COc1ccc(CN2C3CCCC2CC(NC(=O)c2cccc(F)c2)C3)cc1 (centres unmarked)	-85.9%
O=C(CSc1nc2ccccc2c(=O)n1Cc1ccco1)NCCN1C(=O)CSC1=O	-56%
COc1ccccc1C(=O)Nc1nnc(S(=O)(=O)N2CCC(C)CC2)s1	12.4%
NC(=O)CN1CCN(Cc2ccc3c(c2)OCO3)CC1	22.5%
Cc1ccc(NC(=O)CSc2sc3c(O)cc(=O)[nH]c3c2C#N)c(F)c1	-4.66%
CC(OC(=O)c1ccc2ncsc2c1)C(=O)Nc1ncc(Cl)cc1Cl (centres unmarked)	8.58%
O=C(NC1CCCN(Cc2ccc(Cl)cc2)C1)c1c(F)ccc(F)c1F (centres unmarked)	-55.4%
CCOC(=O)C1(CCc2ccccc2)CCN(Cc2csc(C(C)=O)c2)CC1	-33.6%
Cc1cnc(-c2nnc(N(C)C(=O)c3cccnc3)s2)cn1	10.2%
Brc1ccc(OCCCCN2CCCCC2)cc1	-11.6%
Cn1c(=O)n(C)c2cc(N3CCCC3)c(NC(=O)c3cccc(F)c3)cc21	10.3%
Nc1nc(Cn2nnc(-c3ccccc3Cl)n2)nc(N2CCOCC2)n1	-25.9%
CN(C)CCN(Cc1ccc(Cl)cc1)c1ccccn1.Cl	-57.1%
